ERK EGF inh = qHTS Assay for Inhibitors of the ERK Signaling Pathway using a Homogeneous Screening Assay; Stimulation with EGF; HEK293-V1b, EGF-stimulated phospho-ERK AlphaScreen; AID 1454, 2008; Potency, µM (series often up to 11.5 µM), for the others: at the highest dose activity change, negative = inhibition, most hits filed as inhibitors; 0.41% of 130,000 active; active = well fitted inhibition curve with a large enough effect;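 note: plate controls were stimulated vehicle wells for no effect and unstimulated vehicle basal for full effect; nearly all actives have a fitted effect of over 55% in size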
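V1b-HEK293, 1% FBS o/n; cpd 30 min 37C; EGF 25 nM final, 5 min; lyse 10 min; AlphaScreen beads 5 h RT. Normalized DMSO basal vs EGF max; Hill AC50.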
* hit, by the source's call; ! = repeats disagree; [ ] = dose if it differs, or a comment. The full list was thinned out, with hits kept by preference. Potency is the fitted concentration of half-maximal effect.

SMILES | ERK EGF inh
COCCNC(=O)c1cc(-c2ccncc2)nc2ccc(S(=O)(=O)N3CCOCC3)cc12 | -3.7%
C/C(=N\NC(=O)CNC(=O)C(c1ccccc1)c1ccccc1)c1ccccc1 | 3.9%
CC(=O)Nc1ccc(Nc2nc(C)c([N+](=O)[O-])c(Nc3ccccc3)n2)cc1 | 31.6µM*
CC1CCN(C2=C(NS(=O)(=O)c3ccc(Cl)cc3)C(=O)c3ccccc3C2=O)CC1 | 15.8µM*
Cc1onc(-c2ccccc2)c1C(=O)NC(=S)Nc1sc2c(c1C#N)CCC(C)C2 (centres undefined) | -1.5%
Cc1ccc(C(=O)N2CCN(c3ccc([N+](=O)[O-])c(N4CCOCC4)c3)CC2)cc1 | 1.3%
COc1ccc(C2=Nn3c([n+](C)c4ccccc43)SC2)cc1 | 0.7%
Cc1ccccc1Nc1nc(N)nc(CSc2nnnn2C)n1 | -3.8%
O=C(Nc1ccccc1Cl)Oc1ccc2ccccc2c1 | 2.2%[57.5 µM]
CC(C)C(NS(=O)(=O)c1c(Cl)cccc1Cl)C(=O)OCC(=O)c1c[nH]c2ccccc12 (centres undefined) | 25.1µM*
CCC(O)CC(C(=O)NNc1ccccc1)C(=O)NNc1ccccc1 (centres undefined) | 6.0%
Nc1c(S(=O)(=O)O)cc(Nc2ccc(Nc3nc(Cl)nc(Nc4ccc(S(=O)(=O)O)cc4)n3)c(S(=O)(=O)O)c2)c2c1C(=O)c1ccccc1C2=O | 25.1µM*
CCCCC1=NN(C(=O)c2cocc2C)C(O)(C(F)(F)F)C1 (centres undefined) | 2.0%
CC(C)NCCOCCOc1ccc(Cl)cc1Br | 6.2%
COC(=O)c1ccc(N2C(=O)C3CC=CC(C)C3C2=O)cc1 (centres undefined) | 2.8%
CCOC(=O)CC1=NN(c2ccccc2)C(=O)C1 | -2.5%
CN(C)c1ccc(N=C/C=C2/N(C)c3ccccc3C2(C)C)cc1 | 14.1µM*
COc1ccc(CNc2ncnc3cc(Cl)ccc23)cc1 | -11.5%
CN(Cc1ccco1)c1ncnc2ccc(-c3ccc4c(c3)OCO4)cc12 | 22.8%
CC(C)N=C(N)/N=C(\N)Nc1ccc(Cl)cc1 | 7.9%[25.7 µM]
Brc1cccc(OCCN2CCCCC2)c1 | 1.1%
CC1=NN(c2ccccc2)C(=O)/C1=C/N(C)C | 7.8%[57.5 µM]
N=c1c2c(ncn1CCCO)Oc1c(ccc3ccccc13)C2c1ccccc1 (centres undefined) | -10.6%[57.5 µM]
Cc1ccc(N(CC(=O)NCc2ccc(F)cc2)C(=O)c2csnn2)c(C)c1 | 0.9%
CCOc1ccccc1NC(=O)C(NCC1CCCCC1)c1ccccc1 (centres undefined) | 5.2%
SMILES | ERK EGF inh
O=C1C(NS(=O)(=O)c2ccccc2)=C(N2CCN(c3ccc(F)cc3)CC2)C(=O)c2ccccc21 | 25.1µM*
O=C1NN(c2ccccc2)C(=O)/C1=C/c1ccc(-c2ccc(Cl)c(C(=O)O)c2)o1 | -8.2%
COc1cccc(C2C(C(=O)Nc3ccccc3)=C(C)N=c3s/c(=C/c4ccc(OCC(=O)O)cc4)c(=O)n32)c1 (centres undefined) | 7.6%
NS(=O)(=O)c1ccc(CCNS(=O)(=O)c2ccccc2)cc1 | -3.8%
CCN(CC)Cc1c(O)ccc2c1O/C(=C\C=C\c1ccccc1)C2=O | -9.2%[57.5 µM]
CN1/C(=C\C=O)C(C)(C)c2ccccc21 | 2.9%
Cc1ccc(S(=O)(=O)N2CCOC2CNC(=O)C(=O)NCCc2ccc(S(N)(=O)=O)cc2)cc1 (centres undefined) | -2.4%[57.5 µM]
CCCCc1c(C)[nH]c(C(=O)OCC)c1C | 7.2%
CN(C)S(=O)(=O)c1cccc(NC(=S)N/N=C/c2ccco2)c1 | -5.7%[57.5 µM]
CC(O)CNc1nc2ccccc2n1CC(=O)NC12CC3CC(CC(C3)C1)C2 (centres undefined) | -6.4%
CCc1ccc(Nc2c([N+](=O)[O-])c(=O)oc3ccccc23)cc1 | 17.8µM*
O=c1cc(CN2CCN(c3cccc(Cl)c3)CC2)c2cc(O)c(-c3ccccc3)cc2o1 | -6.6%[57.5 µM]
Cc1c(C)n(CC(O)CNc2ccccc2)c2ccccc12 (centres undefined) | 6.2%
O=C(Nc1ccc(N2CCOCC2)cc1)C1CCN(S(=O)(=O)c2ccc3c(c2)OCCO3)CC1 | 4.2%
COc1cccc(-c2nc(NCCc3c[nH]c4ccc(OC)cc34)c3ccccc3n2)c1 | 25.1µM*
CCCn1c(=O)c2[nH]c(-c3ccccc3)nc2n(CCC)c1=O | -13.2%
CC[n+]1ccccc1/C=C/c1ccc(N(C)C)cc1 | -2.6%
CSC(SC)=C(C#N)C(=O)c1ccccc1 | 25.1µM*
O=C(Nc1ccc2c(c1)OCCO2)c1ccc2ccccc2n1 | 2.9%
C=CCN1CCN(C(c2cccc(OC)c2OC)c2nnnn2CCC(C)C)CC1 (centres undefined) | 1.7%
CCN1C(=O)/C(=C\C=C2/C=CC=CN2CC)SC1=S | 25.1µM*
O=C(Nc1ccc2cn[nH]c2c1)c1c(Cl)cccc1Cl | -8.8%
CC(=C1C(=O)c2ccccc2C1=O)N1CCN(c2ccc(F)cc2)CC1 | -0.1%[57.5 µM]
Cn1c(CNC2CCCCC2)nc2ccccc21 | -7.2%
CC[C@H](c1ccc(O)cc1)[C@@H](CC)c1ccc(O)cc1 | 3.7%[25.7 µM]
SMILES | ERK EGF inh
CN1C(=CC=C2C=C(I)C(=O)C(I)=C2)C(C)(C)c2ccccc21 | 12.6µM*
COC(=O)c1sccc1NC(=O)Nc1cccc(C(C)=O)c1 | 2.3%
Cc1sc2ncnc(N/N=C/c3ccc(O)cc3)c2c1C | -2.2%
COc1ccc(O)c(C(=O)/C=C/c2cc3ccccc3o2)c1 | 25.1µM*
CN(C)c1ccc(-c2cc(NCc3ccccc3)ncn2)cc1 | 34.5%
CCOc1ccc(S(=O)(=O)N(CC(=O)NC2CCCCC2C)Cc2ccco2)cc1 (centres undefined) | -0.1%
Cc1ccc(C(=O)CC2C(=O)N(c3ccccc3)C(=S)N2c2ccccc2)cc1 (centres undefined) | -9.1%
CCC1=NN2C(=N)/C(=C\c3cccn3-c3ccc(Cl)cc3)C(=O)N=C2S1 | -4.1%
CCN(CC)S(=O)(=O)c1cc(NC(=O)C(C)N(C)CC(=O)Nc2c(C)cccc2C)ccc1C (centres undefined) | 5.5%
Cc1ccccc1N=C/C=C1/C=C(c2ccccc2)OC(C)(C)O1 | 1.0%
CCn1c(SCC#N)nc2ccccc2c1=O | 7.5%[57.5 µM]
Cc1nnc(SCC(=O)c2ccccc2F)n1Cc1ccccc1 | -6.4%[57.5 µM]
CCNc1c([N+](=O)[O-])c(=O)oc2ccccc12 | -2.0%
Cc1cc(=O)[nH]c(N/N=C/c2c(C)nn(-c3ccccc3)c2Cl)n1 | -10.2%[57.5 µM]
Cc1coc2cc3oc(=O)cc(C)c3cc12 | 3.1%
CC(O)C(NS(=O)(=O)c1ccc(Cl)cc1)C(=O)OCC(=O)c1c[nH]c2ccccc12 (centres undefined) | 9.3%
NC(N)=NC(N)=Nc1cccc2ccccc12 | 4.2%[57.5 µM]
CC(C)(C)c1ccc(NC(=O)Cn2cnc3cc([N+](=O)[O-])ccc3c2=O)cc1 | 1.4%
COc1ccc(Nc2oc(-c3ccccc3)nc2C#N)cc1 | -4.2%
O=C(Nc1ccc(Cl)cc1)Nc1cccc2nsnc12 | -12.7%[57.5 µM]
Cc1cccc(CNc2nc(-c3cccnc3)nc3ccccc23)c1 | 31.6µM*
C=CCNC(=O)COC(=O)CCC(=O)c1cccs1 | -7.1%[57.5 µM]
O=C(NC(c1ccccc1)c1ccccn1)c1cccc([N+](=O)[O-])c1 (centres undefined) | 10.5%
C=CCOC(=O)C1=C(C)NC(C)=C(C(=O)OCC=C)C1/C=C/c1ccccc1 | 25.1µM*
CC(C)Cn1c(=S)[nH]c2cc(C(=O)O)ccc2c1=O | -3.4%[57.5 µM]
S=C(Nc1ccccc1)Nn1cnnc1 | -5.1%
Nc1nc(-c2ccccc2)c(N=Nc2ccccc2Cl)s1 | 17.8µM*
